{"source": "PubChem BioAssay (NCATS)", "note": "Inconclusive results are not listed. Values without a mark were called inactive. Activity calls are given as the source filed them. Calls come from the whole dose curve; as a rule, active = well fitted inhibition curve with a large enough effect; inconclusive = small, poorly fitted or top-dose-only effect; inactive = flat fitted curve, though single readings scatter. Potency is the fitted concentration of half-maximal effect.", "data": [{"system": "CP203", "assay": "qHTS profiling for inhibitors of Plasmodium falciparum proliferation (AID 504749); note: nearly all actives have a fitted effect of over 60% in size;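 for activity, negative = inhibition: 0% = DMSO vehicle and full inhibition = artemisinin control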", "conditions": "P. falciparum in erythrocytes, SYBR Green DNA, 72 h; series mostly up to 28.7 µM; activity, negative = inhibition: at the top concentration", "source_text": "NIH National Institute of Allergy and Infectious Diseases [NIAID] NIH Chemical Genomics Center [NCGC] MLPCN Grant: None Assay Provider: Xinzhuan Su, NIAID NCGC Assay Overview: Plasmodium falciparum is a virulent malarial parasite that kills 1-2 million people worldwide each year. Transmitted by mosquitoes, the sporozoite form of the parasite enters the blood stream to infect hepatocytes, where they become merozoites that infect red blood cells (erythrocytes). Within erythrocytes, merozoites begin a […] cycle of growth and division, after which the parasite is released to infect new red blood cells. Gametocytes, which form within erythrocytes as well, circulate in the bloodstream and are ingested by the mosquito, thereby completing the life cycle. To profile malarial isolates for differential chemical responses and to identify inhibitors of malarial growth, an assay that measures P. falciparum growth and replication within erythrocytes was employed. This assay uses a DNA binding fluorescent dye (SYBR Green) to detect parasite DNA following cell lysis. Because mature erythrocytes lack DNA, only Plasmodium-derived DNA is detected.\nNCGC Assay Protocol Summary: The SYBR Green viability assay was adapted from a method described previously (Plouffe et al., 2008). For screening 3 ul culture medium was dispensed into 1536 well black clear bottom plates (Aurora Biotechnologies) using a Multidrop Combi (Thermo Fisher Scientific Inc.), 23 nL compounds in DMSO were added by a pin tool (Kalypsys), and 5 ul of erythrocytes infected with P. falciparum (0.3% parasitemia, 2.5% hematocrit final concentration) were added. The plates were incubated at 37 C in a humidified incubator in 5% CO2 for 72 h, and 2 ul lysis buffer (20 mM Tris HCl, 10 mM EDTA, 0.16% saponin, 1.6% triton X, 10X SYBR Green I supplied as 10,000X […] by Invitrogen) was added to each well. The plates were mixed for 25 sec with gentle shaking and incubated overnight at room temperature in the dark. The following morning, fluorescence intensity at 485(14) nm excitation and 535(25) nm emission wavelengths was measured on an EnVision (Perkin Elmer) plate reader. Plate reads were normalized relative to the control inhibitor (0.29 uM artemisinin) and vehicle (DMSO) wells present on each plate and then corrected by an algorithm using vehicle-only control plates at the beginning and end of the compound plate stack.", "values": [{"compound": "Nc1ncnc2c1ncn2[C@@H]1O[C@H](CO)[C@@H](O)[C@H]1O", "activity, negative = inhibition": "8.12%"}, {"compound": "Cc1ncc(COP(=O)(O)O)c(C=O)c1O", "activity, negative = inhibition": "0.0552%"}, {"compound": "CC[C@@]1(c2ccccc2)NC(=O)N(C)C1=O", "activity, negative = inhibition": "-0.458%"}, {"compound": "O=C1c2c(O)cccc2Cc2cccc(O)c21", "activity, negative = inhibition": "-0.164%"}, {"compound": "Oc1cn2c(n1)Nc1ccc(Cl)c(Cl)c1C2", "activity, negative = inhibition": "13.2%"}, {"compound": "Cc1ccc2nc(N)[nH]c(=O)c2c1Sc1ccncc1", "activity, negative = inhibition": "-6.56%"}, {"compound": "NS(=O)(=O)c1cc2c(cc1Cl)NC(CSCc1ccccc1)=NS2(=O)=O", "activity, negative = inhibition": "-0.442% [at 12.8 µM]"}, {"compound": "O=C(Oc1ccccc1C(=O)O)c1ccccc1O", "activity, negative = inhibition": "14.3%"}, {"compound": "C[C@H]1O[C@@H](n2cc(F)c(=O)[nH]c2=O)[C@H](O)[C@@H]1O", "activity, negative = inhibition": "2.39%"}, {"compound": "COc1cc2[nH]c(=O)[nH]c(=O)c2cc1OC", "activity, negative = inhibition": "5.32% [at 12.8 µM]"}, {"compound": "N[C@@H](CSCCCO)C(=O)O", "activity, negative = inhibition": "1.05%"}, {"compound": "COC(=O)C1=C(C)NC(C)=C(C(=O)OC)C1c1ccccc1[N+](=O)[O-]", "activity, negative = inhibition": "-8.51%"}, {"compound": "O=C(CCCN1CCN(c2ccccn2)CC1)c1ccc(F)cc1", "activity, negative = inhibition": "-1.36%"}, {"compound": "CCCCCCCCCCCCOS(=O)(=O)O", "activity, negative = inhibition": "4.61%"}, {"compound": "O=C(O)c1ccccc1-c1ccc(C(F)(F)F)cc1", "activity, negative = inhibition": "11.4%"}, {"compound": "CC(=O)NC(Cc1ccccc1)C(=O)O", "note": "(stereo not given)", "activity, negative = inhibition": "3.82%"}, {"compound": "C#CCN(C)Cc1ccccc1", "activity, negative = inhibition": "-2.86% [at 12.8 µM]"}, {"compound": "Oc1cccc(O)c1", "activity, negative = inhibition": "2.87%"}, {"compound": "Nc1ccc(S(=O)(=O)Nc2ccc(Cl)nn2)cc1", "activity, negative = inhibition": "9.01% [at 12.8 µM]"}, {"compound": "O=c1cc[nH]c(=S)[nH]1", "activity, negative = inhibition": "0.243%"}, {"compound": "O=c1[nH]c(=O)c2[nH]c(=O)[nH]c2[nH]1", "activity, negative = inhibition": "0.518%"}, {"compound": "CCCn1cnc2c1c(=O)n(CCCCC(C)=O)c(=O)n2C", "activity, negative = inhibition": "8.86%"}, {"compound": "CC1=C(/C=C/C(C)=C/C=C/C(C)=C/C(=O)O)C(C)(C)CCC1", "activity, negative = inhibition": "-6.11%"}, {"compound": "C[C@]12C[C@H](O)[C@H]3[C@@H](CCC4=CC(=O)CC[C@@]43C)[C@@H]1CC[C@@H]2C(=O)CO", "activity, negative = inhibition": "-2.28%"}, {"compound": "NC(CSCC(=O)O)C(=O)O", "note": "(stereo not given)", "activity, negative = inhibition": "-0.684%"}, {"compound": "O=C(O)COc1nn(Cc2ccccc2)c2ccccc12", "activity, negative = inhibition": "-6.47%"}, {"compound": "COc1ccc2c(c1)C(=O)N(CCc1ccc(S(=O)(=O)NC(=O)NC3CCCCC3)cc1)C(=O)C2(C)C", "activity, negative = inhibition": "1.48% [at 12.8 µM]"}, {"compound": "CC(=O)Oc1ccc(C2(c3ccc(OC(C)=O)cc3)C(=O)Nc3ccccc32)cc1", "Potency": "inactive"}, {"compound": "[Cl][In]([Cl])[Cl]", "activity, negative = inhibition": "-9.49%"}, {"compound": "Cc1c(Cl)cccc1Nc1ccccc1C(=O)O", "activity, negative = inhibition": "1.86%"}, {"compound": "CCC(=O)c1ccc(O)cc1", "activity, negative = inhibition": "2.38%"}, {"compound": "CC1(C)CO[C@@H](CC(=O)O)CN1", "activity, negative = inhibition": "-0.652%"}, {"compound": "CCCCN(CCCC)CC(O)c1cc(Cl)cc2c1-c1ccc(Cl)cc1/C2=C/c1ccc(Cl)cc1", "note": "(stereo not given)", "Potency": "0.019 µM (active)"}, {"compound": "COc1cc(C(=O)N2CCOCC2)cc(OC)c1OC", "Potency": "inactive"}, {"compound": "CCN(CC)CCNC(=O)c1cc(Cl)c(N)cc1OC", "activity, negative = inhibition": "2.23%"}, {"compound": "CCOC(CN1CCN(CC(C)C(=O)c2ccccc2)CC1)c1ccccc1", "note": "(stereo not given)", "activity, negative = inhibition": "-23.6%"}, {"compound": "Nc1ccc(S(=O)(=O)Nc2ccccc2)cc1", "activity, negative = inhibition": "1.29%"}, {"compound": "CCN(CC)CCNC(=O)c1c(C)[nH]c(/C=C2\\C(=O)Nc3ccc(F)cc32)c1C", "Potency": "10.7 µM (active)"}, {"compound": "CCCCc1ncc(/C=C(\\Cc2cccs2)C(=O)O)n1Cc1ccc(C(=O)O)cc1", "activity, negative = inhibition": "-1.45%"}, {"compound": "O=S(=O)(O)NC1CCCCC1", "activity, negative = inhibition": "-1.92%"}]}]}
